# Compound activity: PubChem, National Center for Advancing Translational Sciences (NCATS)
# TGFb inhibitor – inhibitors of TGF-b signaling | HepG2 CAGA-GFP TGF-b/SMAD3 reporter, GFP fluorescence, 18 h; TGF-beta stimulated, 500 pg/mL final | Potency, µM (highest dose often 46.1 µM), without a hit: at the top dose activity, negative = inhibition, usual class: inhibitors | 410,000 tested, 1.2% active; also: % is scaled to controls: 0 for no effect and ±100 for the full control effect; nearly all actives have a fitted effect of over 65% in size
#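 Per well, imaged GFP fluorescence of HEPG2 CAGA-GFP cells gives the signal; cells get compound, then TGF-beta (500 pg/mL final), 18 h at 37 degrees C; %Activity versus -TGF-beta and +DMSO controls.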
# HT1080-NT tox – kills 2HG-producing HT-1080-NT fibrosarcoma cells | Potency, µM (top dose mostly 46.1 µM), for inactives: at the highest dose activity, negative = less viability, usual class: cytotoxic | AID 686970 | 360,000 tested, 1.6% active | HT-1080-NT fibrosarcoma viability, CellTiter-Glo ATP luminescence, 48 h;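 also: NT is the 2HG producing partner of a matched IDH1 knockdown line; 0% = DMSO-treated cells and -100% = media-only wells without cells; nearly all actives have a fitted effect of over 55% in size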
#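 Fibrosarcoma NT cells, 750 per well in 5% FBS RPMI, were exposed to compound for 48 hours. Viability: CellTiter-Glo luminescence.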
# HT1080 IDH1KD tx – HT-1080 IDH1 knockdown cell toxicity (counter line) | HT-1080 IDH1 knockdown viability, ATP luminescence, 48 h | Potency, µM (series often up to 46.1 µM), for the others: at the highest dose activity, negative = toxicity, usual class: cytotoxic | 360,000 tested, 2% active;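 also: 0% = DMSO wells and -100% = cell-free medium wells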
#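 After a 2 h attachment period, IDH1KD HT-1080 cells took pin-transferred compound for 48 h at 37 °C; ATP-based luminescence after 10 min room-temperature reagent incubation reported viability.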
# KB-V1 cytotox – kills drug-selected multidrug resistant KB-V1 cells; KB-V1 MDR cells viability, CellTiter-Glo, 72 h; Potency, µM (doses to about 46.1 µM), hits mostly cytotoxic; 400,000 tested, 3.4% active; AID 1347076; also: % is scaled to controls: 0 for no effect and ±100 for the full control effect; nearly all actives have a fitted effect of over 60% in size
#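 Cells of the MDR subline KB-V1 are plated, dosed with compound at multiple concentrations, and incubated 72 h at 37 degrees C; CellTiter-Glo is then added and luminescence read after 10 min.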
# KB-3-1 cytotox – KB-3-1 parental cell cytotoxicity; Potency, µM (highest dose often 46.1 µM), actives largely listed as cytotoxic; 400,000 tested, 1.4% active; KB-3-1 viability, CellTiter-Glo ATP luminescence, 72 h; AID 1347075; also: % is scaled to controls: 0 for no effect and ±100 for the full control effect; nearly all actives have a fitted effect of over 60% in size
#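 Cytotoxicity in the drug-sensitive parental line KB-3-1 was scored as loss of CellTiter-Glo luminescence following 72 h incubation with compound. Values come from curve fitting of normalized concentration-response data.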
# HepG2 tox – counter-screen for TGF-b inhibitors: cytotoxicity in HepG2 cells; HepG2 CAGA-GFP viability, ATP luminescence, 18 h; Potency, µM (top dose mostly 46.1 µM), for inactives: at the top dose activity change, negative = cytotoxicity, usual class: cytotoxic; 410,000 tested, 0.76% active; AID 588856
#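 HepG2 CAGA-GFP cells (1000/well, DMEM with 1% FBS) received compound, then TGF-beta at 500 pg/mL final, and were incubated 18 hours at 37 degrees C. Viability was read by CellTiter-Glo luminescence. Media-only wells were set as complete cell-killing and DMSO as no toxicity.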
# An asterisk follows results filed as active; i = inactive; ? = inconclusive; · = not tested or not shown; ! = not active in a repeat. Compounds with a hit are over-represented: about 6.6% of the library has one in this group of screens. Calls follow the shape of the dose curve; as a rule, active = well fitted curve in the direction sought with a large enough effect; inconclusive = small, poorly fitted or top-dose-only effect, or another doubt; inactive = no such curve, though single readings can be large; an effect the other way counts as inactive or inconclusive. Potency is read from the fitted curve at half-maximal effect.
SMILES,TGFb inhibitor,HT1080-NT tox,HT1080 IDH1KD tx,KB-V1 cytotox,KB-3-1 cytotox,HepG2 tox
Cc1ccccc1C(=O)Nc1ccc(C(=O)N/N=C/c2ccncc2)cc1,1%,-12%,-6%,i,i,-7%
Cc1cc(Nc2ccc(O)cc2)n2c(nc3ccccc32)c1C#N,14%,-12%,-13%,i,i,-14%
Cn1c(=O)c2c(SCC(=O)Nc3ccccc3C(F)(F)F)nc(C3CCCC3)nc2n(C)c1=O,-12%,·,·,i,i,9%
Cc1ccc2occ(CC(=O)N(Cc3ccc(Cl)cc3)C3CCS(=O)(=O)C3)c2c1 (configuration not stated),?,·,·,i,i,-30%
CCNc1nc(OC)nc(Oc2ccc(=O)[nH]n2)n1,32%,·,·,i,?,-1%
Cc1ccccc1CNC(=O)c1ccc2c(c1)c(C)c(C)n2C,-20%,·,·,i,i,-14%
COc1ccc(C(=O)CN2CCN(S(=O)(=O)c3ccc(C(C)C)cc3)CC2)cc1,?,·,·,i,i,-32%
CC(C)(C)c1ccc(C(=O)Nc2cccc([N+](=O)[O-])c2)cc1,?,-17%,-7%,12µM*,?,-38%
C=CCOc1ccccc1CN(C(=O)CCl)c1ccc2c(c1)OCO2,?,3.7µM*,2.6µM*,?,?,-71%
CCOCN(C(=O)Cn1cnc2cc(C)c(C)cc21)c1c(C)cccc1CC,-29%,·,·,5.2µM*,?,-20%
COc1cc(Cl)c(NS(=O)(=O)c2ccc(-c3cnc(C4CC4)o3)cc2)c(OC)c1,?,·,·,1µM*,1.6µM*,-35%
CCOc1ccc(CNC(=O)c2ccc(NC(=O)N3CCSc4ncccc43)cc2)cc1OC,-9%,·,·,?,i,8%
CSC1=N/C(=C\c2cccnc2)C(=O)N1c1ccccc1,4%,10%,27%,i,i,10%
CC1(C)CC(NC(=O)c2sc3cc(Cl)ccc3c2Cl)CC(C)(C)N1,25%,15µM*,12µM*,18µM*,?,-36%
CCCN(C(=O)Cn1ncc2c([nH]c3ccccc32)c1=O)c1ccc(F)cc1,-14%,·,·,i,i,-38%
Cc1ccccc1C(c1ncccc1C)N(C)C(=O)C1CCN(CCOc2ccc(Cl)cc2Cl)CC1 (configuration not stated),?,?,23µM*,?,?,-86%
Cc1ccc(Cl)cc1N1CCN(C(c2ccc(F)cc2)c2nnc(-c3ccccc3)o2)CC1 (configuration not stated),-17%,·,·,i,i,-18%
CCCNc1nc2c(c(=O)n(C)c(=O)n2C)n1CCc1ccccc1,-8%,?,-11%,i,i,-22%
COC(=O)CCSc1nc(N2CCOCC2)c2c(c1C#N)CC(C)(C)OC2,0%,16%,13%,i,i,1%
Cc1cccc(C)c1N/C=C/c1onc(C)c1[N+](=O)[O-],18%,-5%,2%,i,i,2%
O=c1c(N=Nc2ccc(O)cc2)c(-c2ccccc2)[nH]n1-c1ccc([N+](=O)[O-])cc1,0%,-24%,-17%,?,i,-1%
CN(C(=O)CSc1nc2c(c(=O)[nH]1)CCCC2)C1CCCCC1,-22%,1%,?,16µM*,i,4%
Cc1cc(Br)ccc1NC(=O)c1sc2nc3n(c(=O)c2c1C)CCCC3,3%,·,·,·,·,5%
CC(Sc1nc(N)c2c3c(sc2n1)CSC(C)(C)C3)C(=O)Nc1ccccc1 (configuration not stated),?,-17%,-15%,21µM*,?,3%
CC(=O)N1CCc2cc(S(=O)(=O)NCCC(=O)N3CCc4ccccc4C3)ccc21,-7%,-8%,-1%,23µM*,?,-8%
SMILES,TGFb inhibitor,HT1080-NT tox,HT1080 IDH1KD tx,KB-V1 cytotox,KB-3-1 cytotox,HepG2 tox
CCOC(=O)c1ccc(N2C(=O)c3n[nH]c(C)c3C2c2ccco2)cc1 (configuration not stated),11%,-12%,-7%,i,i,1%
COc1ccc(S(=O)(=O)N(CC(=O)Nc2ccc(F)c(Cl)c2)c2ccc(C)cc2)cc1OC,-17%,·,·,?,?,-37%
O=C(c1ccc(S(=O)(=O)N2CCOCC2)cc1)N1CCN(c2cccc(Cl)c2)CC1,-23%,-1%,-2%,15µM*,i,-3%
CCCn1cc(S(=O)(=O)c2ccc(CC)cc2)c(=O)c2ccccc21,0%,·,·,i,i,-18%
C[C@H](CO)N1C[C@H](C)[C@@H](CN(C)C(=O)NC2CCCCC2)Oc2ccc(NC(=O)C3CC3)cc2C1=O,-13%,1%,-2%,i,i,-8%
COc1ccccc1-c1cc(C(F)(F)F)nc(S(=O)(=O)CCCC(=O)Nc2cccnc2Cl)n1,?,15µM*,26µM*,i,i,2%
CC1CCN(S(=O)(=O)c2ccc3c(c2)N(CC(=O)N(C)Cc2ccccc2)C(=O)CO3)CC1,0%,·,·,·,·,3%
O=C(c1cc(F)ccc1F)C1CCCN(C(=O)c2ccc(F)cc2Cl)C1 (configuration not stated),-19%,-14%,-6%,12µM*,i,5%
O=C(Nc1nc2c(F)cc(F)cc2s1)c1ccccn1,?,?,6.5µM*,?,?,-32%
Cc1c(Cl)cccc1NC(=O)c1ccc(NC(=O)N2CCSc3ncccc32)cc1,?,·,·,i,i,-23%
Cc1ccc(CCc2nnc(SCC(=O)Nc3cc(Cl)ccc3Cl)n2-c2ccccc2)o1,?,-2%,-20%,15µM*,i,0%
Cc1cccc(N2C(=O)CSC23C(=O)N(C)c2ccccc23)c1 (configuration not stated),9%,·,·,i,i,-5%
Cc1cc(O)c(CN2CCN(c3ccc(F)cc3)CC2)c2oc(=O)cc(C)c12,?,·,·,·,·,0%
COc1ccc(CNC(=O)COc2ccc(C(=O)c3ccc(F)cc3)cc2)cc1,?,?,5.2µM*,?,?,-27%
Cc1cccc(CCNC(=O)c2ccc(CSCc3cccc(Cl)c3)o2)c1,?,·,·,i,i,-29%
Cc1ccc(-c2nc(CS(=O)(=O)CC(=O)N3CCCCCC3)c(C)o2)cc1,-33%,-7%,-8%,i,i,-33%
N#C/C(=C\c1ccc(Cl)c([N+](=O)[O-])c1)c1ccccn1,?,15µM*,10µM*,i,i,-45%
Cc1cc2nc(C)n(CCCNC(=O)Nc3cccc4ccccc34)c2cc1C,-7%,-4%,-19%,16µM*,?,-29%
COc1cccc(/C=N/NC(=O)c2cc3c(OC)c(OC)ccc3[nH]2)c1OC,9%,?,6.5µM*,i,9.2µM*,12%
CCCCCCCCCC[N+](C)(C)CC/C=C1/c2ccccc2Sc2ccc(Cl)cc21,?,?,?,i,i,-107%
CC(=O)c1ccc(C2CC34CN(Cc5cccc(Cl)c5)S(=O)(=O)C3CC2O4)cc1 (configuration not stated),0%,·,·,·,·,2%
